Where “and” joins values, the source holds several entries; their conditions need not be identical. Equal values may be shown once. Among all 77,000 compounds or so, about 4,600 (6%) were called active. About 1% were inconclusive and are not listed. The full list was thinned out, with actives kept by preference. Values without a mark were called inactive.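 The calls were made as follows: active = mean inhibition above about 93%, with at least 55% of replicates each passing it (limit read from the data, passing the limit was not always enough); inconclusive = only one of those two conditions holds; inactive = neither condition holds.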
test: T. cruzi intracellular proliferation inhibitors, primary screen, cell-based, beta-gal Tulahuen parasites, NIH3T3 host, luminescence (AID 624255); settings: T. cruzi beta-gal in NIH3T3, GalScreen luminescence, 90 h; at 8.34 µM; active compounds read high

| SMILES | inhibition |
| --- | --- |
| COc1ccc(CN(C)C[C@@H]2OCCCC[C@H](C)Oc3ccc(NS(C)(=O)=O)cc3C(=O)N([C@@H](C)CO)C[C@H]2C)cc1 | 0.374% |
| Cc1ccc(S(=O)(=O)N2C[C@@H](O)COC[C@@H]3O[C@@H](CC(=O)N[C@H]4CCN(Cc5ccccc5)C4)CC[C@H]32)cc1 | -6.53% |
| CNC[C@@H]1Oc2cc(-c3ccccc3OC)ccc2S(=O)(=O)N([C@@H](C)CO)C[C@H]1C | 42.1% |
| C[C@H](CO)N1C[C@H](C)[C@@H](CN(C)Cc2ccc(C(=O)O)cc2)OCCCC[C@H](C)Oc2ccc(NC(=O)c3ccccc3)cc2C1=O | 20.3% |
| CC(C)NC(=O)N1CCCCN2[C@H](CO)[C@H](c3ccc(C#C[C@H](C)O)cc3)[C@H]2C1 | 90.4% |
| C[C@@H]1CN([C@@H](C)CO)S(=O)(=O)c2ccc(-c3ccc(F)cc3)cc2O[C@H]1CN(C)C(=O)c1ccccc1F | 84.8% |
| C[C@@H]1CN([C@@H](C)CO)S(=O)(=O)c2ccc(-c3cccc(F)c3)cc2O[C@@H]1CN(C)S(=O)(=O)c1ccccc1 | 117% (active) |
| CNC[C@H]1OCCCC[C@H](C)Oc2ccc(NC(=O)Nc3c(C)noc3C)cc2C(=O)N([C@H](C)CO)C[C@H]1C | 104% (active) |
| C/C=C/c1ccc2c(c1)O[C@H](CN(C)C(=O)Cc1ccncc1)[C@@H](C)CN([C@@H](C)CO)S2(=O)=O | 20.3% |
| C[C@H](CO)N1C[C@H](C)[C@H](CN(C)C(=O)NC2CCCCC2)Oc2ccc(NC(=O)CCCN(C)C)cc2CC1=O | 25.8% |
| CCCNC(=O)C[C@@H]1CC[C@@H]2[C@H](COc3ccc(NC(=O)c4cc(F)cc(F)c4)cc3C(=O)N2C)O1 | -19.9% |
| O=C(Nc1cc(F)ccc1F)N1CCCCN2[C@H](C1)[C@H](c1ccc(-c3cccnc3)cc1)[C@@H]2CO | 89.5% |
| COc1ccc(NC(=O)Nc2ccc3c(c2)C(=O)N([C@H](C)CO)C[C@@H](C)[C@H](CN(C)Cc2ccc(Cl)c(Cl)c2)OCCCC[C@@H](C)O3)cc1 | 126% (active) |
| O=S(=O)(c1ccccc1)N1CCCCN2[C@@H](CO)[C@H](c3ccc(C#Cc4cccnc4)cc3)[C@@H]2C1 | 90.8% |
| O=C(c1ccccn1)N1CC[C@@H]2[C@H]1c1cc(-c3ccccc3)ccc1N[C@@H]2CO | 106% (active) |
| C[C@@H]1CN([C@@H](C)CO)C(=O)Cc2cc(NC(=O)C3CCCCC3)ccc2O[C@@H]1CN(C)Cc1ccc(C(=O)Nc2ccccc2N)cc1 | 103% (active) |
| O=C(C1CCC1)N1C[C@H]2[C@@H](c3ccccc31)[C@@H](CO)N2C(=O)c1ccccc1F | 5.17% |
| Cc1ccc(-c2ccc3c(c2)O[C@H](CN(C)C)[C@@H](C)CN([C@@H](C)CO)S3(=O)=O)cc1 | 71.8% |
| C/C=C/c1ccc2c(c1)O[C@H](CN(C)Cc1ccccc1)[C@H](C)CN([C@@H](C)CO)S2(=O)=O | 62.6% |
| Cc1ccccc1S(=O)(=O)N[C@H]1CC[C@@H](CCn2cc(Cc3ccccc3)nn2)O[C@H]1CO | -21.8% |

| SMILES | inhibition |
| --- | --- |
| C[C@@H]1CN([C@H](C)CO)S(=O)(=O)c2ccc(/C=C/c3ccccc3)cc2O[C@@H]1CN(C)Cc1ccccc1 | 81.9% |
| CC(=O)N1CC[C@@H]2[C@@H](CO)N(C)c3ccc(-c4ccc(C#N)cc4)cc3[C@@H]21 | 52.3% |
| CC(=O)N1[C@H](CN(CC2CCC2)C(=O)CN(C)C)[C@@H](c2ccccc2)[C@@H]1CO | 54.9% |
| CCCC(=O)Nc1ccc2c(c1)C(=O)N(C)C[C@@H](OC)[C@H](C)CN(C(C)=O)[C@H](C)CO2 | -1.03% |
| O=C(C1CCC1)N1CCCCN2[C@H](CO)[C@H](c3ccc(-c4cccc(F)c4)cc3)[C@H]2C1 | 94.1% |
| C[C@@H]1CCCCO[C@@H](CN(C)S(=O)(=O)c2ccc(F)cc2)[C@@H](C)CN([C@@H](C)CO)C(=O)c2cc(NC(=O)Nc3ccc(F)cc3)ccc2O1 | 55.8% |
| CC(C)NC(=O)N(C)C[C@@H]1Oc2ncc(-c3ccc(C(=O)N(C)C)cc3)cc2C(=O)N([C@H](C)CO)C[C@H]1C | 35.4% |
| CC(=O)N1C[C@@H]2[C@H](c3ccccc31)[C@H](CO)N2C(=O)Nc1ccc(F)cc1 | -6.85% |
| C[C@H](CO)N1C[C@H](C)[C@H](CN(C)C(=O)Nc2ccc(C(F)(F)F)cc2)OCCCC[C@H](C)Oc2ccc(NC(=O)C3CCCCC3)cc2C1=O | 99.4% (active) |
| CCNC[C@@H]1[C@@H](c2ccccc2)[C@@H](CO)N1C(=O)Cc1ccccn1 | 31.9% |
| COC(=O)C[C@@H]1CC[C@H]2[C@H](COc3ccc(NC(=O)c4cccs4)cc3C(=O)N2C)O1 | 2.22% |
| C[C@H]1CN([C@@H](C)CO)S(=O)(=O)c2ccc(-c3cccc(F)c3)cc2O[C@@H]1CN(C)C | -32.3% and -49.6% |
| CC(=O)N1[C@H](CO)[C@H]2c3ccccc3N(C(=O)c3ccc(F)cc3)C[C@H]21 | 14.7% |
| COc1cccc(S(=O)(=O)N[C@H]2CC[C@@H](CCN)O[C@H]2CO)c1 | 59% |
| COc1cccc(S(=O)(=O)N2C[C@@H](O)COC[C@@H]3O[C@H](CC(=O)Nc4ccccc4)CC[C@H]32)c1 | 109% (active) |
| CCCC#Cc1cnc2c(c1)C(=O)N([C@H](C)CO)C[C@H](C)[C@H](CN(C)C(=O)c1cnccn1)O2 | -48.3% |
| CCCNC(=O)[C@H]1[C@H](CO)[C@H]2Cn3c(ccc(C4=CCCC4)c3=O)[C@H]2N1C(=O)CC | 6.67% |
| C[C@@H]1CN([C@@H](C)CO)C(=O)c2cc(NC(=O)C3CCCCC3)ccc2O[C@@H](C)CCCCO[C@@H]1CN(C)Cc1ccc(C(=O)O)cc1 | 15.2% |
| O=C(Nc1cc(Cl)cc(Cl)c1)N[C@H]1CC[C@@H](CCNS(=O)(=O)c2cccc(F)c2)O[C@H]1CO | 117% (active) |
| C[C@@H]1CCCCO[C@@H](CN(C)CC2CCCCC2)[C@H](C)CN([C@H](C)CO)C(=O)c2cc(NC(=O)C3CCCCC3)ccc2O1 | 51.3% |
